# hNpr1 antagonist: blocks ANP-stimulated signaling of human Npr1 receptor. P16066. HEK293 hNpr1 GloSensor cGMP, ANP-stimulated luminescence. Potency, µM (doses to about 46.3 µM), for inactives: at the top dose activity change, negative = inhibition, most hits filed as inhibitors. actives 1.6% (n = 76,000). AID 1347048; calls by dose curve; further: on the % scale 0 is the no-effect control and ±100 the full control effect; nearly all actives have a fitted effect of over 60% in size
#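 HEK293 cells stably expressing human Npr1 and cGMP GloSensor pGS-40F, loaded 2 h with 2% GloSensor reagent, given compound 30 min at room temperature. Luminescence read before and 20 min after 0.1 nM hNppA.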
# NIH3T3 tox: kills NIH 3T3 cells | AID 1345082 | Potency, µM (highest dose often 96.7 µM), inactives show top-dose activity change, negative = cytotoxicity, most hits filed as inhibitors | NIH 3T3 viability, CellTiter-Glo ATP luminescence, 48-72 h | actives 4.3% (n = 94,000); further: on the % scale 0 is the no-effect control and ±100 the full control effect; nearly all actives have a fitted effect of over 55% in size
#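 ATP-dependent luminescence (CellTiter-Glo) served as the viability signal for NIH 3T3 cells treated with compound for 48 or 72 hr at 37 °C.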
# FLuc inh: blocks purified firefly luciferase enzyme activity; actives 2.5% (n = 76,000); purified P. pyralis luciferase, luminescence, biochemical; P08659; Potency, µM (highest dose often 115 µM), usual class: inhibitors; further: on the % scale 0 is the no-effect control and ±100 the full control effect; nearly all actives have a fitted effect of over 65% in size
#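 Luminescence read by CCD imager after adding enzyme (10nM final) to wells holding compound, titrated in qHTS. Substrates 10uM each D-luciferin and ATP; buffer 50mM Tris acetate pH 7.5, 10mM Mg acetate, Tween-20, BSA.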
# GPT2 inh: inhibitors of human GPT2 alanine aminotransferase | Q8TD30 | Recombinant GPT2, coupled pyruvate oxidase/HRP Amplex Red fluorescence | Potency, µM (titrated, usually from 57.7 µM), inactives show top-dose activity change, negative = inhibition, most hits filed as inhibitors | actives 0.25% (n = 100,000); further: on the % scale 0 is the no-effect control and ±100 the full control effect; nearly all actives have a fitted effect of over 60% in size
#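 GPT2 10ng/uL, a-KG 250uM, L-Ala 2mM, HEPES pH7.5 + 0.0001% Tween; 30 min RT. Then Amplex mix (PO/HRP/ThPP), 30 min RT dark, fluorescence. AOA 50uM used as positive control.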
# HEK293 tox: HEK 293 cell cytotoxicity | HEK 293 viability, ATP luminescence (CellTiter-Glo), 48-72 h | Potency, µM (top dose mostly 115 µM), for the others: top-dose activity change, negative = cytotoxicity, most hits filed as inhibitors | actives 6.6% (n = 94,000); further: on the % scale 0 is the no-effect control and ±100 the full control effect; nearly all actives have a fitted effect of over 60% in size
#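 Cells seeded first (HEK 293, 250 cells/well), then compound added by pintool. Incubation ran 48 or 72 hr at 37 degree Celsius. CellTiter-Glo was added and luminescence imaged after 10 min at room temperature.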
# NPR1 antag cnf: hNpr1 antagonism, confirmation assay; shares compounds with hNpr1 antagonist; HEK293 hNpr1 cGMP GloSensor luminescence, ANP-stimulated; Potency, µM (titrated, usually from 57.6 µM), for inactives: at the highest dose activity change, negative = inhibition, actives largely listed as inhibitors; actives 76% (n = 1,400); AID 1347044; calls by dose curve; further: nearly all actives have a fitted effect of over 70% in size
# NPR2 antag: antagonizes human Npr2, subtype selectivity check | shares compounds with hNpr1 antagonist | HEK293 hNpr2 GloSensor cGMP luminescence, CNP-stimulated | Potency, µM (highest dose often 57.6 µM), inactives show at the top dose activity change, negative = inhibition, actives largely listed as inhibitors | actives 67% (n = 1,400) | AID 1347046; calls by dose curve; further: nearly all actives have a fitted effect of over 70% in size
# Target sequence (P20594 whole entry, looked up): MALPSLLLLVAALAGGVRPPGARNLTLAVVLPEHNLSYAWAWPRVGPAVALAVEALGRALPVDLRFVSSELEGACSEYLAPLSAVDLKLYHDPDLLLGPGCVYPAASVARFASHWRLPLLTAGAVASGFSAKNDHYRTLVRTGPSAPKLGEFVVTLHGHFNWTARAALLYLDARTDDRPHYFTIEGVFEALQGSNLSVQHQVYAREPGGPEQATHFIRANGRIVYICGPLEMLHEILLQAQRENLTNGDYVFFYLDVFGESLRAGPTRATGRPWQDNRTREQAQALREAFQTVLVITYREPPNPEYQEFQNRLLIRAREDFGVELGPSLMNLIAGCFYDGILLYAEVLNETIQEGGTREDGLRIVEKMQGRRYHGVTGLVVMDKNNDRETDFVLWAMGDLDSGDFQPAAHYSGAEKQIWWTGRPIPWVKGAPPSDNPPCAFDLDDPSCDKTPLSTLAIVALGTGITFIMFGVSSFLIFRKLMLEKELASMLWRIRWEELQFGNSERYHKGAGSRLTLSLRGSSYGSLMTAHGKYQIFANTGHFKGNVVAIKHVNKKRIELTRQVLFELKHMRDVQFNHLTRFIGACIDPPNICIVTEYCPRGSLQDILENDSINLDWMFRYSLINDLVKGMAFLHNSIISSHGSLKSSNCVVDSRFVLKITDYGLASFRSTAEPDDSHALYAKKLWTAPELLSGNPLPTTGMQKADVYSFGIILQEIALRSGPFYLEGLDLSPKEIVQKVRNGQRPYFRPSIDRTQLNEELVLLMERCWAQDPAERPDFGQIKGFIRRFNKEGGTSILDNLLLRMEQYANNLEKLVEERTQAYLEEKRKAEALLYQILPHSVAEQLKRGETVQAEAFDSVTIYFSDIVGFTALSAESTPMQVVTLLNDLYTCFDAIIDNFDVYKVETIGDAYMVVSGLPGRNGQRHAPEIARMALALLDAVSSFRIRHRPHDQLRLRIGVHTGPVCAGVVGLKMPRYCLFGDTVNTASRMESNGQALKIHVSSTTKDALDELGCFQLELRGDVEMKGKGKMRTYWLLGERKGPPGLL
# FLuc counter: FLuc enzyme inhibition, Npr1 counter-screen | shares compounds with hNpr1 antagonist | purified FLuc enzyme, luminescence, Km substrate | Potency, µM (highest dose often 57.6 µM), for the others: at the top dose activity change, negative = inhibition, actives largely listed as inhibitors | actives 0.7% (n = 1,400); further: 0% is about no effect
# GloSensor ctrl: reduces cGMP signal in GloSensor control cells. actives 69% (n = 1,400). shares compounds with hNpr1 antagonist. AID 1347051. Potency, µM (doses to about 57.6 µM), for the others: at the top dose activity change, negative = inhibition, usual class: inhibitors. HEK293 GloSensor cGMP, SNP-stimulated, luminescence; calls by dose curve; further: on the % scale 0 is the no-effect control and ±100 the full control effect; nearly all actives have a fitted effect of over 70% in size
# Active calls of the source: *; i = inactive; ? = inconclusive; nt = not tested or not shown; [ ] = another dose, or the depositor's remark. This is a sample that favours compounds with a hit; in the whole collection about 10% have one here. Unless noted, the call rests on the fitted dose curve; in most records, active means well fitted curve in the direction sought with a large enough effect; inconclusive means small, poorly fitted or top-dose-only effect, or another doubt; inactive means no such curve, though single readings can be large; an effect the other way counts as inactive or inconclusive. Potency means the concentration at half of the fitted maximal effect.
SMILES,hNpr1 antagonist,NIH3T3 tox,FLuc inh,GPT2 inh,HEK293 tox,NPR1 antag cnf,NPR2 antag,FLuc counter,GloSensor ctrl
COCc1nc(-c2ccc(OC3CCN(C(=O)c4nn(C)c5ccccc45)C3)cc2)no1 (stereo not given),11µM*,?,i,0%,?,19µM*,19µM*,0%,19µM*
Cc1ccc(CN2CCN(C(=O)c3ccc4c(c3)C(O)CCCCCN4C)CC2)cc1 (stereo not given),11µM*,?,i,i,40µM*,22µM*,19µM*,1%,17µM*
COc1ccc(OC)c(S(=O)(=O)N[C@H]2CO[C@H]3[C@@H]2OC[C@H]3OC(=O)Nc2ccc(Oc3ccccc3)cc2)c1,8.9µM*,?,i,-12%,?,11µM*,14µM*,-7%,9.7µM*
CCOC(=O)CCN1CCC2(C1)C(=O)N(C)C(=O)N2CCOC (stereo not given),nt,-21%,nt,-6%,-8%,nt,nt,nt,nt
Cc1cccc2c1nc1n2[C@@H](CNS(=O)(=O)Cc2ccccc2)COC1,35µM*,?,i,-3%[88.5 µM],?,28µM*,28µM*,0%[86.2 µM],28µM*
O=C(NCCc1ccccc1)C1CCc2ncc(-c3ccsc3)n2C1 (stereo not given),?,?,i,-22%,?,?,-25%,3%,-29%
c1ccc(CNC[C@H]2COCc3nc4ccccc4n32)cc1,22µM*,?,i,i,?,35µM*,31µM*,-1%[86.2 µM],28µM*
CN(Cc1cccnc1)Cc1nc(C2(O)CCN(Cc3ccc(C(F)(F)F)cc3)CC2)cs1,1µM*,-46%,i,i,-58%,0.86µM*,1.7µM*,0%,0.86µM*
O=C(O)COc1ccc(-c2nccc3c2C(=O)N(Cc2cccc(C(F)(F)F)c2)CC(CNC(=O)C2CCOCC2)O3)cc1 (stereo not given),?,?,i,-9%,?,8.6µM*,?,5%,5.4µM*
NC(=O)CNC(=O)C1=C[C@@H](NC(=O)c2cccc(F)c2)[C@@H](O)[C@H](O)C1,-3%[70.6 µM],-15%[174 µM],i,?,-5%[172 µM],nt,nt,nt,nt
CCCS(=O)(=O)N1CC(Oc2ccc(-c3noc(-c4cccnc4)n3)cc2)C1,14µM*,?,i,3%,?,19µM*,17µM*,-19%,15µM*
O=C([C@@H]1C[C@H](Oc2cccnc2)CN1C(=O)c1ccco1)N1CCCC1,1%,i,i,i,i,nt,nt,nt,nt
COc1ccc(-c2cc(C(=O)NCc3cccc(OC)c3)c3cnn(C)c3n2)cc1,nt,?,nt,-4%,?,nt,nt,nt,nt
CCNC(=O)N1CC(C(=O)NCc2cccc(C)c2)CC(c2ccc(F)c(C)c2)C1 (stereo not given),22µM*,?,i,i,?,?,?,0%,?
